# Data from PubChem BioAssay AID1159580 (chemical genetic matrix, 2015).
# Hit rate of the full screen: of about 5,500 compounds, about 2,000 (36%) were called active. About 18% were inconclusive and are not listed. The list shows a part of the results. Values without a mark were called inactive. No stated cut-off is given here; in the data, active means normalized growth mostly below about 0.91 (no sharp cut-off); inconclusive means no clear call, values can overlap the other calls; inactive means mostly above about 0.92.
# Experiment: chemical genetic growth profiling, strain panel (AID 1159580);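 further: tested at 20 µM; growth read once vehicle control cultures reached saturation at 30 °C; 1 = growth at the plate median or of vehicle wells; lower values mean less growth of the strain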
# Conditions: S. cerevisiae deletion strains, growth OD
# [1] = locus YAL013W, strain DEP1, active compounds read low
# [2] = locus YBR229C, strain ROT2, active compounds read low
# [3] = locus YDL101C, strain DUN1, active compounds read low
# [4] = locus YDL134C, strain PPH21, active compounds read low
# [5] = locus YDR150W, strain NUM1, active compounds read low
# [6] = locus YEL061C, strain CIN8, active compounds read low
# [7] = locus YGR078C, strain PAC10, active compounds read low
# [8] = locus YHR030C, strain SLT2, active compounds read low
# [9] = locus YHR087W, strain rtc3, active compounds read low
# [10] = locus YJR043C, strain POL32, active compounds read low
# [11] = locus YJR075W, strain HOC1, active compounds read low
# [12] = locus YLR039C, strain RIC1, active compounds read low
# [13] = locus YLR058C, strain SHM2 (second series), active compounds read low
# [14] = locus YLR085C, strain ARP6, active compounds read low
# [15] = locus YLR262C, strain YPT6, active compounds read low
# [16] = locus YML094W, strain GIM5, active compounds read low
# [17] = locus YMR219W, strain ESC1, active compounds read low
# [18] = locus YMR263W, strain SAP30, active compounds read low
# [19] = locus YMR307W, strain GAS1, active compounds read low
# [20] = locus YNL128W, strain TEP1, active compounds read low
# [21] = locus YNL153C, strain GIM3, active compounds read low
# [22] = locus YNL298W, strain CLA4 (second series), active compounds read low
# [23] = locus YNL322C, strain KRE1, active compounds read low
# [24] = locus YNR030W, strain Alg12, active compounds read low
# [25] = locus YPL055C, strain LGE1, active compounds read low
# [26] = locus YPL241C, strain CIN2, active compounds read low
# [27] = locus YPR135W, strain CTF4, active compounds read low
smiles,measurement,setting,value
CC(=O)Nc1ccc(C(F)(F)F)cc1Br,normalized growth,[1],1
same,normalized growth,[2],1.01
same,normalized growth,[3],0.979
same,normalized growth,[4],0.98
same,normalized growth,[5],0.862
same,normalized growth,[6],0.967
same,normalized growth,[7],0.993
same,normalized growth,[8],0.896
same,normalized growth,[9],1.05
same,normalized growth,[10],0.932
same,normalized growth,[11],0.99
same,normalized growth,[12],1
same,normalized growth,[13],0.972
same,normalized growth,[14],0.933
same,normalized growth,[15],1
same,normalized growth,[16],0.996
same,normalized growth,[17],0.999
same,normalized growth,[18],0.965
same,normalized growth,[19],1.06
same,normalized growth,[20],0.964
same,normalized growth,[21],0.994
same,normalized growth,[22],0.957
same,normalized growth,[23],0.989
same,normalized growth,[24],0.993
same,normalized growth,[25],1.05
same,normalized growth,[26],1
same,normalized growth,[27],0.897
O=C(Nc1ccccc1)Nc1ccc(C(F)(F)F)cc1Br,normalized growth,[1],0.968
same,normalized growth,[2],0.985
same,normalized growth,[3],1.04
same,normalized growth,[4],0.967
same,normalized growth,[5],0.957
same,normalized growth,[6],0.981
same,normalized growth,[7],0.948
same,normalized growth,[8],0.749
same,normalized growth,[9],0.941
same,normalized growth,"locus YJL187C, strain SWE1, active compounds read low",0.943
same,normalized growth,[10],0.926
same,normalized growth,[11],0.906
same,normalized growth,[12],0.843
same,normalized growth,[13],0.969
same,normalized growth,[14],0.728 (active)
same,normalized growth,[15],0.948
same,normalized growth,[16],0.957
same,normalized growth,[17],0.99
same,normalized growth,[18],0.917
same,normalized growth,[19],0.54 (active)
same,normalized growth,[20],0.957
same,normalized growth,[21],0.979
same,normalized growth,[22],0.799 (active)
same,normalized growth,[23],0.995
same,normalized growth,[24],0.887
same,normalized growth,"locus YOL006C, strain TOP1, active compounds read low",0.722 (active)
same,normalized growth,[25],0.842
same,normalized growth,[26],0.885
same,normalized growth,[27],0.878
O=C(Nc1cccc2ccccc12)c1ccccc1O,normalized growth,"locus YAR019C, strain CDC15, active compounds read low",0.848 (active)
same,normalized growth,"locus YBL105C, strain PKC1, active compounds read low",0.862 (active)
same,normalized growth,"locus YBR135W, strain CKS1, active compounds read low",0.85 (active)
same,normalized growth,"locus YBR136W, strain MEC1, active compounds read low",0.834 (active)
same,normalized growth,"locus YBR160W, strain CDC28, active compounds read low",0.872 (active)
same,normalized growth,"locus YDL017W, strain CDC7, active compounds read low",0.866 (active)
same,normalized growth,"locus YDL028C, strain MPS1, active compounds read low",0.816 (active)
same,normalized growth,[3],0.93
same,normalized growth,"locus YDL108W, strain KIN28, active compounds read low",0.827 (active)
same,normalized growth,"locus YDL132W, strain cdc53, active compounds read low",0.834 (active)
same,normalized growth,"locus YDL214C, strain PRR2, active compounds read low",0.563 (active)
same,normalized growth,"locus YDR052C, strain DBF4, active compounds read low",0.83 (active)
same,normalized growth,"locus YDR054C, strain cdc34, active compounds read low",0.842 (active)
same,normalized growth,"locus YDR226W, strain ADK1, active compounds read low",0.856 (active)
same,normalized growth,"locus YDR477W, strain SNF1, active compounds read low",0.563 (active)
same,normalized growth,"locus YER123W, strain YCK3, active compounds read low",0.432 (active)
same,normalized growth,"locus YER133W, strain GLC7, active compounds read low",0.524 (active)
same,normalized growth,"locus YFL009W, strain cdc4, active compounds read low",0.837 (active)
same,normalized growth,"locus YFL029C, strain CAK1, active compounds read low",0.845 (active)
same,normalized growth,"locus YFR003C, strain YPI1, active compounds read low",0.854 (active)
same,normalized growth,"locus YFR019W, strain FAB1, active compounds read low",0.781
same,normalized growth,"locus YFR028C, strain CDC14, active compounds read low",0.846 (active)
same,normalized growth,"locus YGR040W, strain KSS1, active compounds read low",0.557 (active)
same,normalized growth,"locus YGR052W, strain FMP48, active compounds read low",0.556 (active)
same,normalized growth,"locus YGR092W, strain DBF2, active compounds read low",0.324 (active)
same,normalized growth,[8],0.505 (active)
same,normalized growth,"locus YHR079C, strain IRE1, active compounds read low",0.405 (active)
same,normalized growth,"locus YHR082C, strain KSP1, active compounds read low",0.576 (active)
same,normalized growth,"locus YHR205W, strain SCH9, active compounds read low",0.687
same,normalized growth,"locus YIL147C, strain SLN1, active compounds read low",0.831 (active)
same,normalized growth,"locus YJL095W, strain BCK1, active compounds read low",0.488 (active)
same,normalized growth,"locus YJL128C, strain PBS2, active compounds read low",0.823
same,normalized growth,"locus YJL157C, strain FAR1, active compounds read low",0.492 (active)
same,normalized growth,"locus YJR016C, strain ILV3, active compounds read low",0.852 (active)
same,normalized growth,"locus YJR066W, strain TOR1 (second series), active compounds read low",0.645
same,normalized growth,"locus YJR066W, strain TOR1, active compounds read low",0.479 (active)
same,normalized growth,"locus YKL048C, strain ELM1, active compounds read low",0.768 (active)
same,normalized growth,"locus YKL067W, strain YNK1, active compounds read low",0.555 (active)
same,normalized growth,"locus YKL101W, strain HSL1, active compounds read low",0.585 (active)
same,normalized growth,"locus YKL193C, strain SDS22, active compounds read low",0.843 (active)
same,normalized growth,"locus YKL203C, strain TOR2, active compounds read low",0.572 (active)
same,normalized growth,"locus YLR113W, strain HOG1, active compounds read low",0.327 (active)
same,normalized growth,"locus YLR133W, strain CKI1, active compounds read low",0.595 (active)
same,normalized growth,"locus YLR403W, strain SFP1, active compounds read low",0.552 (active)
same,normalized growth,"locus YML070W, strain DAK1, active compounds read low",0.519 (active)
same,normalized growth,"locus YMR001C, strain CDC5, active compounds read low",0.838 (active)
same,normalized growth,"locus YMR205C, strain PFK2 (second series), active compounds read low",0.53 (active)
same,normalized growth,"locus YMR277W, strain FCP1, active compounds read low",0.839 (active)
same,normalized growth,"locus YNL006W, strain LST8, active compounds read low",0.858 (active)
same,normalized growth,"locus YNL020C, strain ARK1, active compounds read low",0.529 (active)
same,normalized growth,"locus YNL161W, strain CBK1, active compounds read low",0.864 (active)
same,normalized growth,"locus YNL183C, strain NPR1, active compounds read low",0.443 (active)
same,normalized growth,"locus YNL207W, strain RIO2, active compounds read low",0.834 (active)
same,normalized growth,"locus YNL222W, strain SSU72, active compounds read low",0.847 (active)
same,normalized growth,"locus YNL307C, strain MCK1 (second series), active compounds read low",0.571 (active)
same,normalized growth,"locus YOL078W, strain AVO1, active compounds read low",0.847 (active)
same,normalized growth,"locus YOL136C, strain PFK27, active compounds read low",0.533 (active)
same,normalized growth,"locus YOR061W, strain CKA2, active compounds read low",0.608 (active)
same,normalized growth,"locus YOR119C, strain RIO1, active compounds read low",0.549 (active)
same,normalized growth,"locus YOR231W, strain MKK1, active compounds read low",0.426 (active)
same,normalized growth,"locus YOR329C, strain SCD5, active compounds read low",0.857 (active)
same,normalized growth,"locus YPL031C, strain PHO85, active compounds read low",0.526 (active)
same,normalized growth,"locus YPL153C, strain RAD53, active compounds read low",0.52 (active)
same,normalized growth,"locus YPL204W, strain HRR25, active compounds read low",0.52 (active)
same,normalized growth,"locus YPL209C, strain IPL1, active compounds read low",0.86 (active)
same,normalized growth,"locus YPL256C, strain CLN2, active compounds read low",0.547 (active)
same,normalized growth,"locus YPR025C, strain CCL1, active compounds read low",0.855 (active)
same,normalized growth,"locus YPR106W, strain ISR1, active compounds read low",0.896
same,normalized growth,"locus YPR111W, strain DBF20, active compounds read low",0.884
same,normalized growth,"strain NNK1, active compounds read low",0.87 (active)
same,normalized growth,"strain TSCII, active compounds read low",0.833 (active)
